Here are results for 40 compounds from PubChem BioAssay (NCI).

This is part of a sample that, as a whole, favours compounds with a hit. Of some 83,000 tested, about 20% had one in any assay.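 Single-dose data. Exposure time 48 hours. Values below 10 considered active.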 Values without a mark were called inactive. The source made the active and inactive calls.

In the assay the test system is HCT-15 colon. Kind of assay: NCI-60 one-dose screen, 48 h (100 = growth as untreated, 0 = no growth, -100 = all killed). The note with it: 10 µM. The method, then: Growth inhibition of the HCT-15 human tumor cell line is measured as a screen for anti-cancer activity. Cells are grown in 96 well plates and exposed to the test compound for 48 hours. Compounds are tested at a single concentration, which is 10^-5 M for most compounds. The reported endpoint is percent growth (GI% or GIPRCNT), where numbers from 0 - 100% represent growth inhibition, and numbers from -100% - 0 represent cell death. For example, a value of 40 represents 60% growth inhibition. A value of 0 means no net growth occurred over the course of the experiment. A value of -40 indicates 40% of cells at the beginning of the experiment died by the end of the experiment. A value of -100 means all cells are dead at the end of the experiment.
NCI-60 Human Tumor Cell Lines Screen was performed using the standard one-dose NCI protocol, which is described in more detail at https://dtp.cancer.gov/discovery_development/nci-60/default.htm.
Compounds with GIPRCNT values below 10 were considered active. Activity score was based on GIPRCNT using the following formula: […]
Score is 0 for GIPRCNT values of 100 or above, 50 for GIPRCNT values of 0, and 100 for GIPRCNT values of -100.
Turning to `COc1cccc(CNc2cccc3cn[nH]c23)c1O`, the growth is 93.4%.

Consider `CN(C)c1ncnc2c1nnn2C1OC(CO)C(O)C1O` (stereo not given), for which the growth was 7.45% (active).

Consider `CC(=O)[C@@]12O[C@](C)(c3ccccc3)O[C@@H]1CC1C3CCC4=CC(=O)CC[C@]4(C)C3CC[C@@]12C` (stereo not given in full), for which the growth was 71%.

Consider `Cc1cc(CCNC=O)c(C)c2c1sc1ccccc12`, for which the growth was 90.2%.

As to `Cc1c2c(nn1C(=O)c1nn(-c3ccc(Cl)cc3)cc1O)-c1ccccc1CC2`, the growth was 25.1%.

With `O=S(=O)(Oc1ccc(-c2ccc3sccc3c2)cc1)c1ccccc1`, the growth was 89.8%.

Take `COc1ccccc1-n1c(-c2sc(NC(C)=O)nc2C)n[nH]c1=S`: the growth was 94.9%.

For the compound `Cc1c2c[n+](C(C)C)ccc2c(C)c2c1[nH]c1ccccc12`, the growth is 87.7%.

Regarding `CC(=O)OC1C=CC(OC(C)=O)O1` (stereo not given), the growth is 95.4%.

Regarding `CS(=O)(=O)c1nccc(-c2c(-c3cccc(OCCc4ccccc4)c3)nc3sccn23)n1`, the growth was 108%.

For the compound `Cc1noc(C)c1CSc1ccccc1C(=O)N1CCN(c2cccc(C(F)(F)F)c2)CC1`, the growth is 72.4%.

Regarding `COc1ccc2c(c1)C(CC(=O)NN)CCC2` (stereo not given), the growth was 104%.

On to `CCCCC1(O)CCCCC1`, for which the growth was 110%.

Turning to `CCC(C)[C@H](NC(C)=O)C(=O)N[C@@H](CCCNC(=N)N)C(=O)N[C@@H](CCCCN)C(=O)N[C@@H](CC1CCC(O)CC1)C(=O)NC(C(=O)N[C@@H](CCSC)C(=O)N[C@@H](CCCNC(=N)N)C(=O)N[C@@]1(C)CCC/C=C\CCC[C@@](C)(C(=O)NC(C(=O)N[C@@H](CCC(=O)O)C(=O)N[C@@H](CC(C)C)C(=O)N[C@H](C(=O)N[C@@H](CCC(=O)O)C(N)=O)C(C)C)[C@@H](C)O)NC(=O)[C@H](CCC(N)=O)NC(=O)[C@H](CC(C)C)NC(=O)[C@H](CC(C)C)NC1=O)[C@@H](C)O` (stereo not given in full), the growth was 100%.

Turning to `COc1ccc(-c2nn(-c3cccc(Cl)c3)cc2-c2c(C#N)c(=O)n3[nH]c(-c4ccccc4)nc3c2C#N)cc1`, the growth was 93.4%.

`COC(=O)c1c[nH]c2cc(OC(C)C)c(OC(C)C)cc2c1=O`: the growth was 101%.

In the case of `COc1cc(/C=C2\CCCC3=C2N=C2SC(C)=CN2C3c2cc(OC)c(OC)c(OC)c2)cc(OC)c1OC` (stereo not given), the growth is -65.4% (active).

`O=C1c2ccccc2C(=O)N1CCCCNc1ccccc1`: the growth was 96.8%.

Take `O=c1c(Br)ccc(Br)cc1Br`: the growth is -32.8% (active).

As for `CC(C)(C)c1nn(-c2ccccc2)c2c1CC1(CN2Cc2ccc(Cl)cc2)C(=O)c2ccccc2C1=O`, the growth is 88.2%.

For the compound `CCN1CCN(CCC(=O)Nc2cccc(-n3cc(-c4ccncc4)c(-c4ccc(Cl)c(OC)c4)n3)c2)CC1`, the growth is 13.7%.

Take `CCc1cc(Cl)c(OC)c(C(=O)NCC2CCCN2CC)c1O` (stereo not given): the growth is 91.8%.

As to `O=C(CSc1nnc(-c2ccc(Cl)cc2)o1)Nc1ccc(C(=O)/C=C/c2ccc(Cl)cc2)cc1`, the growth is 107%.

Regarding `Cc1c(C(N)=O)sc2c1c(=O)n(Cc1ccccc1)c1nnc(-c3ccc(Br)cc3)n21`, the growth was 25.3%.

As for `Fc1ccc(C(c2ccc(F)cc2)C(Cl)Cl)cc1`, the growth is 104%.

As for `O=C(CCl)Oc1ccc(OC(=O)CCl)cc1`, the growth is 94.1%.

Consider `CCN(CC)CCCC(C)Nc1c2ccc(Cl)cc2nc2ccc(OC)cc12` (stereo not given), for which the growth was 14.2%.

Consider `O=C(Nc1nc(-c2ccccc2)nc2c1sc(=S)n2-c1ccccc1)C(F)(F)F`, for which the growth was 88.4%.

In the case of `Oc1ccc(-c2[nH]c3ccccc3c2-c2nc3ccccc3o2)cc1`, the growth was 25.4%.

As for `C=CCn1c(SCC(=O)Nc2ccc(C(=O)/C=C/c3cc(OC)c(OC)c(OC)c3)cc2)nnc1-c1cc(-c2ccc(Cl)cc2)nc2ccccc12`, the growth was 59.5%.

Take `CC(C1=C(CN(C(=O)Cc2cn(-c3ccccc3)nc2-c2ccc(Cl)cc2)C(C)C)Cc2ccccc21)c1ccccn1` (stereo not given): the growth was 54.2%.

`CC1=CC2C(C(O)CC3(C)C2CC(C)C32OCOC23COCO3)C2(C)C/C(=C/O)C(=O)C=C12` (stereo not given): the growth was -24.2% (active).

On to `Nc1ncc(-c2cnn(C3CCNCC3)c2)cc1-c1nc2ccccc2o1`, for which the growth is 12.4%.

In the case of `O=C(CSc1nccc(Nc2cccc3ccccc23)n1)c1ccc(Cl)cc1`, the growth was 101%.

For the compound `CCOC(=O)CSc1nc(-c2cc(OC)ccc2OC)cc(-c2ccc(OC)cc2)c1C#N`, the growth was 69.1%.

As to `OC[C@H]1OC([S-])[C@H](O)[C@@H](O)[C@@H]1O.[Au+]` (stereo not given in full), the growth is 87.8%.

Consider `Nc1ccn(Cc2nnc(CCC(=O)c3nc4ccccc4[nH]3)o2)c(=O)n1`, for which the growth was 89.2%.

For `CC(C)c1ccc(C(C)C(=O)N(CC2=C(C(C)c3ccccn3)c3ccccc3C2)C(C)C)cc1` (stereo not given), the growth is 30.3%.

Turning to `S=c1cnc2ccccc2[nH]1`, the growth is 102%.

For the compound `O=C(COc1cccc(/C=C2\CSc3ccc(Cl)cc3C2=O)c1)c1ccc(Cl)cc1`, the growth is 47.9%.
